Assay results as given in the antibiotic and cytotoxicity screens of Wong et al. (2023).
Hit rate of the full screen: of about 39,000 compounds, about 3,300 (8.5%) were called active. The list comes from a sample in which actives are over-represented; it also holds similar structures and randomly drawn compounds.

Each compound was assayed on HepG2 (assay: cytotoxicity call (relative viability < 0.9)). Conditions: 10 µM.
With `Cc1ccc2nc(SCc3c(C)c(C)cc(C)c3C)[nH]c2c1` the cytotoxicity call was “inactive”.
In the case of `C=CCOC(=O)[C@H]1[C@@H]2C(=O)O[C@@H](c3ccccc3)[C@@H](c3ccccc3)N2[C@@H](c2ccc(OCCOC(=O)[C@H]3C[C@H]4C(=O)N[C@@H](CCCCNC(C)=O)C(=O)N4[C@H]3c3cccc(OCCO)c3)cc2)[C@]12C(=O)Nc1ccc(I)cc12`, the cytotoxicity call is reported as “inactive”.
For `Cc1noc(C)c1S(=O)(=O)N(C)C[C@H]1Oc2ccc(NC(=O)NC3CCCCC3)cc2CC(=O)N([C@H](C)CO)C[C@H]1C`, the cytotoxicity call was “inactive”.
For `Cc1ccc(S(=O)(=O)N(C)C[C@H]2Oc3ccc(NC(=O)Nc4ccc(C(F)(F)F)cc4)cc3C(=O)N([C@@H](C)CO)C[C@@H]2C)cc1`, the cytotoxicity call was “inactive”.
In the case of `C[C@H](CO)N1C[C@H](C)[C@@H](CN(C)C)Oc2ccc(NC(=O)Cc3cn(C)c4ccccc34)cc2CC1=O`, the cytotoxicity call is reported as “inactive”.
`Nc1ccn([C@@H]2CS[C@H](CO)O2)c(=O)n1` was tested, and the cytotoxicity call was “inactive”.
For `CN(C)CCCCNC(=O)[C@@H]1C[C@@H]2C(=O)N[C@@H](CCCC[N+](C)(C)C)C(=O)N2[C@@H]1c1cccc(OCCO)c1`, the cytotoxicity call was “inactive”.
`O=C(C[C@H]1C[C@H]2c3cc(NC(=O)Nc4ccc(C(F)(F)F)cc4)ccc3O[C@H]2[C@H](CO)O1)NCc1cc(F)ccc1F` was tested, and the cytotoxicity call was “inactive”.
In the case of `COCC#Cc1cnc2c(c1)C(=O)N([C@@H](C)CO)C[C@@H](C)[C@H](CN(C)C(=O)Nc1ccc(OC)cc1)O2`, the cytotoxicity call is reported as “inactive”.
`O=C(CN1CCOCC1)N[C@@H]1CC[C@H](CCn2cc(C3CCCC3)nn2)O[C@@H]1CO` was tested, and the cytotoxicity call was “inactive”.
In the case of `O=C(C[C@@H]1CC[C@@H]2[C@H](COC[C@H](O)CN2C(=O)Nc2ccc(Cl)cc2)O1)NCCc1ccncc1`, the cytotoxicity call is reported as “inactive”.
For `C[C@@H]1CN([C@H](C)CO)C(=O)Cc2cc(NC(=O)Nc3ccc(C(F)(F)F)cc3)ccc2O[C@H]1CN(C)Cc1ccc(Cl)c(Cl)c1`, the cytotoxicity call was “inactive”.
For `C[C@@H]1CCCCO[C@H](CN(C)CC2CCCCC2)[C@@H](C)CN([C@H](C)CO)C(=O)c2cc(NC(=O)Nc3cccc4ccccc34)ccc2O1`, the cytotoxicity call was “active”.
`N#Cc1ccc[nH]c1=O` was tested, and the cytotoxicity call was “inactive”.
For `C[C@@H]1CN([C@@H](C)CO)C(=O)c2cc(NC(=O)C3CC3)ccc2O[C@H]1CN(C)Cc1ccc(Oc2ccccc2)cc1`, the cytotoxicity call was “inactive”.
In the case of `C[C@@H]1CCCCO[C@@H](CN(C)Cc2ccccc2)[C@@H](C)CN([C@@H](C)CO)C(=O)c2cc(NC(=O)Nc3ccc(C(F)(F)F)cc3)ccc2O1`, the cytotoxicity call is reported as “active”.
For `Cc1ccc(S(=O)(=O)Nc2ccc3c(c2)CC(=O)N([C@H](C)CO)C[C@H](C)[C@H](CN(C)S(=O)(=O)c2cccs2)O3)cc1`, the cytotoxicity call was “inactive”.
With `CNC[C@H]1Oc2ccc(NC(=O)Cn3cnnn3)cc2CC(=O)N([C@@H](C)CO)C[C@@H]1C` the cytotoxicity call was “inactive”.
For `C[C@@H]1CCCCO[C@@H](CN(C)Cc2ccncc2)[C@H](C)CN([C@@H](C)CO)C(=O)c2cc(NC(=O)Nc3ccc(C(F)(F)F)cc3)ccc2O1`, the cytotoxicity call was “inactive”.
`C[C@@H]1CCCCO[C@H](CN(C)C(=O)Nc2cccc3ccccc23)[C@@H](C)CN([C@H](C)CO)C(=O)c2cc(NC(=O)NC3CCCCC3)ccc2O1` was tested, and the cytotoxicity call was “inactive”.
`CC(C)c1nc(N(C)S(C)(=O)=O)nc(-c2ccc(F)cc2)c1C=CC(O)CC(O)CC(=O)[O-].[Ca+2]` (stereo not drawn) was tested, and the cytotoxicity call was “inactive”.
For `C[C@@H]1CCCCO[C@@H](CN(C)Cc2ccccc2)[C@@H](C)CN([C@H](C)CO)C(=O)c2cc(NC(=O)Nc3ccc(C(F)(F)F)cc3)ccc2O1`, the cytotoxicity call was “active”.
`COc1ccc(S(=O)(=O)Nc2ccc3c(c2)C(=O)N([C@H](C)CO)C[C@H](C)[C@@H](CN(C)Cc2ccc(-c4ccccc4)cc2)O3)cc1` was tested, and the cytotoxicity call was “inactive”.
In the case of `COCC(=O)N1CC(=O)N2[C@H](CO)[C@@H](c3ccc(C#Cc4cccnc4)cc3)[C@H]2C1`, the cytotoxicity call is reported as “inactive”.
In the case of `C[C@@H]1CN([C@@H](C)CO)C(=O)c2cccc(NC(=O)Nc3ccc(F)cc3)c2O[C@H]1CN(C)CC1CCCCC1`, the cytotoxicity call is reported as “inactive”.
For `C[C@@H]1CN(CCO[Si](C)(C)C(C)(C)C)C(=O)c2cc(NC(=O)Nc3ccccc3)ccc2O[C@@H](C)CCCCO[C@H]1CN(C)S(=O)(=O)c1ccc(F)cc1`, the cytotoxicity call was “inactive”.
With `C[C@H](CO)N1C[C@H](C)[C@@H](CN(C)C(=O)Nc2ccc3c(c2)OCO3)OCCCC[C@H](C)Oc2ccc(NS(=O)(=O)c3ccc(F)cc3)cc2C1=O` the cytotoxicity call was “inactive”.
In the case of `C[C@@H]1CCCCO[C@H](CN(C)S(=O)(=O)c2ccc(Cl)cc2)[C@@H](C)CN([C@H](C)CO)C(=O)c2cc(NS(=O)(=O)c3ccc(Cl)cc3)ccc2O1`, the cytotoxicity call is reported as “inactive”.
With `CCNC(=O)C[C@H]1CC[C@H]2[C@@H](COC[C@H](O)CN2C(=O)Nc2c(C)noc2C)O1` the cytotoxicity call was “inactive”.
`CN(C)CC#Cc1ccc([C@@H]2[C@@H](CO)N3C(=O)CN(C(=O)c4cccnc4)C[C@H]23)cc1` was tested, and the cytotoxicity call was “inactive”.
With `C[C@@H]1CN([C@@H](C)CO)S(=O)(=O)c2ccc(-c3ccc(C(=O)N(C)C)cc3)cc2O[C@H]1CN(C)C(=O)C1CCC1` the cytotoxicity call was “inactive”.
For `C[C@@H]1CCCCO[C@H](CN(C)C(=O)NC2CCCCC2)[C@H](C)CN([C@H](C)CO)C(=O)c2cc(NC(=O)CCC(F)(F)F)ccc2O1`, the cytotoxicity call was “inactive”.
For `C[C@H](CO)N1C[C@H](C)[C@@H](CN(C)C(=O)Nc2ccc(C(F)(F)F)cc2)Oc2c(NC(=O)Nc3ccccc3)cccc2C1=O`, the cytotoxicity call was “inactive”.
With `C[C@@H]1CN([C@@H](C)CO)S(=O)(=O)c2ccc(Br)cc2O[C@@H]1CN(C)C(=O)c1ccncc1` the cytotoxicity call was “inactive”.
`C[C@H]1CCCCO[C@@H](CN(C)Cc2ccc(C(F)(F)F)cc2)[C@@H](C)CN([C@@H](C)CO)C(=O)c2cc(NC(=O)c3ccccc3)ccc2O1` was tested, and the cytotoxicity call was “active”.
For `C[C@H]1CN([C@@H](C)CO)C(=O)c2cc(NC(=O)Nc3ccc(C(F)(F)F)cc3)ccc2O[C@@H]1CN(C)C(=O)NC1CCCCC1`, the cytotoxicity call was “inactive”.
With `C[C@@H]1CCCCO[C@H](CN(C)CC2CCCCC2)[C@H](C)CN([C@H](C)CO)C(=O)c2cc(NC(=O)Cc3ccccc3)ccc2O1` the cytotoxicity call was “inactive”.
For `COCC(=O)N1CC(=O)N2[C@H](C1)[C@@H](c1ccc(C#Cc3cccnc3)cc1)[C@@H]2CO`, the cytotoxicity call was “inactive”.
For `CN(C)CCCNC(=O)C[C@@H]1C=C[C@H](NS(=O)(=O)c2ccccc2)[C@H](CO)O1`, the cytotoxicity call was “inactive”.
With `C[C@@H]1CN([C@H](C)CO)C(=O)c2cccc(NC(=O)NC3CCCCC3)c2O[C@H]1CN(C)S(=O)(=O)c1cn(C)cn1` the cytotoxicity call was “inactive”.
With `C[N+]1(C)C[C@H](O)[C@H](C(=O)O)C1` the cytotoxicity call was “active”.
For `COc1ccc(NC(=O)Nc2ccc3c(c2)CC(=O)N([C@@H](C)CO)C[C@@H](C)[C@@H](CN(C)Cc2ccc(-c4ccccc4)cc2)O3)cc1`, the cytotoxicity call was “active”.
With `COc1ccncc1-c1ccccc1CN(C(=O)c1ccc(-c2ccc(C#N)cc2)o1)c1ccc(N2CCNCC2)cc1` the cytotoxicity call was “active”.
`C[C@H]1CN([C@@H](C)CO)C(=O)c2cc(NC(=O)Cc3cn(C)c4ccccc34)ccc2O[C@@H]1CN(C)Cc1ccc(C(=O)Nc2ccccc2N)cc1` was tested, and the cytotoxicity call was “inactive”.
In the case of `COCC(=O)N1C[C@H](C)[C@@H](OC)CN(C)C(=O)c2cc(NC(=O)c3ccc(F)cc3)ccc2OC[C@@H]1C`, the cytotoxicity call is reported as “inactive”.
In the case of `Oc1c(Cl)cc(Cl)cc1Sc1cc(Cl)cc(Cl)c1O`, the cytotoxicity call is reported as “active”.
`C[C@@H]1CCCCO[C@H](CN(C)C)[C@@H](C)CN([C@H](C)CO)C(=O)c2cc(NC(=O)CCCN(C)C)ccc2O1` was tested, and the cytotoxicity call was “inactive”.
`C[C@@H]1CN([C@@H](C)CO)S(=O)(=O)c2ccc(C#Cc3ccncc3)cc2O[C@@H]1CN(C)S(=O)(=O)c1ccc(F)cc1` was tested, and the cytotoxicity call was “active”.
With `C=CC[C@@H](CC(=O)N(CCO)Cc1ccccc1)C(=O)N[C@@H](COC(=O)[C@@H](CC=C)Cc1ccc(F)cc1)Cc1c[nH]c2ccccc12` the cytotoxicity call was “inactive”.
With `COc1ccc(NC(=O)N(C)C[C@H]2OCCCC[C@H](C)Oc3ccc(NS(=O)(=O)c4ccc(Cl)cc4)cc3C(=O)N([C@@H](C)CO)C[C@@H]2C)cc1` the cytotoxicity call was “inactive”.
`CCCCCCO[C@H](C)c1c(c/2[nH]c1/C=C/1\N=C(/C=C/3\NC4=C(CC(=O)C4=C3C)C3=N/C(=C2)[C@@H](C)[C@@H]3CCC(=O)O)C(=C1C)CC)C` was tested, and the cytotoxicity call was “active”.
In the case of `Cc1noc(C)c1S(=O)(=O)N(C)C[C@H]1Oc2ccc(NC(=O)C3CC3)cc2CC(=O)N([C@@H](C)CO)C[C@@H]1C`, the cytotoxicity call is reported as “inactive”.
For `COc1ccc([Si](C)(C)[C@@H]2[C@@H](CC(=O)N(CCO)Cc3ccccc3)O[C@]3(C(=O)N(Cc4ccc(N5CCC5=O)cc4)c4ccccc43)[C@H]2C)cc1`, the cytotoxicity call was “inactive”.
`NCc1cnc(Nc2ccccc2)nc1` was tested, and the cytotoxicity call was “inactive”.
For `COc1ccc(S(=O)(=O)N(C)C[C@@H]2Oc3c(NC(=O)Nc4cccc5ccccc45)cccc3C(=O)N([C@@H](C)CO)C[C@@H]2C)cc1`, the cytotoxicity call was “inactive”.
With `COc1ccc2c3c(n(c2c1)C)[C@H](CO)N(C[C@]13CCN(CC1)S(=O)(=O)C)C(=O)CN(C)C` the cytotoxicity call was “inactive”.
With `C=CCC[C@@H](Cc1ccc(F)cc1)C(=O)OC[C@H](Cc1c[nH]c2ccccc12)NC(=O)[C@H](CC=C)CC(=O)N(CCO)Cc1ccccc1` the cytotoxicity call was “inactive”.
In the case of `COc1ccc(S(=O)(=O)Nc2ccc3c(c2)C(=O)N([C@H](C)CO)C[C@H](C)[C@@H](CN(C)C(=O)Nc2cccc4ccccc24)O3)cc1`, the cytotoxicity call is reported as “inactive”.
In the case of `CCN1CCCC1CNC(=O)c1cc(S(=O)(=O)CC)c(N)cc1OC` (stereo not drawn), the cytotoxicity call is reported as “active”.
In the case of `C[C@H](CO)N1C[C@H](C)[C@H](CN(C)CC2CCCCC2)Oc2ccc(NC(=O)CCCCCC(=O)Nc3ccccc3N)cc2C1=O`, the cytotoxicity call is reported as “active”.
`C[C@H]1CN([C@@H](C)CO)C(=O)Cc2cc(NC(=O)Nc3ccc(C(F)(F)F)cc3)ccc2O[C@H]1CN(C)Cc1ccc(Oc2ccccc2)cc1` was tested, and the cytotoxicity call was “active”.
With `O=C1OCCN/C1=C/C(=O)c1ccccc1` the cytotoxicity call was “active”.
With `C[C@@H]1CN([C@@H](C)CO)C(=O)c2cc(C#CCc3ccccc3)cnc2O[C@H]1CN(C)CC1CCOCC1` the cytotoxicity call was “inactive”.
`Cc1noc(C)c1NC(=O)Nc1ccc2c(c1)CC(=O)N([C@H](C)CO)C[C@@H](C)[C@H](CN(C)Cc1ccc(C(=O)Nc3ccccc3N)cc1)O2` was tested, and the cytotoxicity call was “inactive”.
For `Cn1c(=O)[nH]c(=O)c2c(=O)cc[nH]c21`, the cytotoxicity call was “inactive”.
`C[C@@H]1CN([C@@H](C)CO)C(=O)c2cc(NS(C)(=O)=O)ccc2O[C@@H](C)CCCCO[C@H]1CN(C)CC1CC1` was tested, and the cytotoxicity call was “inactive”.
`C[C@@H]1CN([C@@H](C)CO)S(=O)(=O)c2ccc(Br)cc2O[C@H]1CN(C)C(=O)c1ccccc1F` was tested, and the cytotoxicity call was “inactive”.
In the case of `C[C@@H]1CN([C@H](C)CO)C(=O)Cc2cc(NS(=O)(=O)c3ccc(Cl)cc3)ccc2O[C@@H]1CN(C)Cc1ccc(C(F)(F)F)cc1`, the cytotoxicity call is reported as “inactive”.
